In PubChem BioAssay (NCI):
This is part of a sample that, as a whole, favours compounds with a hit. Of some 79,000 tested, about 15% had one in any assay. Values without a mark were called inactive. Active and inactive are the calls of the source. Rule as the data show it: active = growth inhibition above about 70%; inactive = the rest.

Columns and labels:
[1] = NCI Yeast Anticancer Drug Screen. Data for the rad50 strain (AID 155);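 also: 0% = growth of vehicle-only cultures of the same strain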; conditions: S. cerevisiae rad50 strain growth inhibition, active compounds read high
Summary of the method: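 A DNA repair-deficient yeast mutant serves as the test organism; compound-induced growth inhibition is calculated against vehicle-treated cells.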

[2] = NCI Yeast Anticancer Drug Screen. Data for the mec2-1 strain (AID 157); conditions: S. cerevisiae mec2-1 strain, active compounds read high
Summary of the method: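 Readout is yeast growth inhibition, normalised to vehicle-treated controls, in the mec2-1 strain exposed to compound.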

[3] = NCI Yeast Anticancer Drug Screen. Data for the sgs1 mgt1 strain (AID 161);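 also: 0% = growth of cultures given vehicle only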; conditions: S. cerevisiae sgs1 mgt1 strain, active compounds read high
Summary of the method: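 Yeast cells carrying a defined DNA-repair defect were exposed to test compounds. Growth inhibition was measured relative to vehicle-treated controls.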

[4] = NCI Yeast Anticancer Drug Screen. Data for the cln2 rad14 strain (AID 165);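 also: 0% = growth equal to vehicle treated cultures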; conditions: S. cerevisiae cln2 rad14 strain, active compounds read high
Summary of the method: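 Relative to vehicle controls, growth inhibition of compound-treated cln2 rad14 yeast was recorded.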

[5] = NCI Yeast Anticancer Drug Screen. Data for the bub3 strain (AID 167); conditions: S. cerevisiae bub3 mutant strain, active compounds read high
Summary of the method: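 Inhibition values come from growth of compound-treated mutant yeast normalised to vehicle-treated controls.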

[6] = NCI Yeast Anticancer Drug Screen. Data for the mlh1 rad18 strain (AID 175); conditions: S. cerevisiae mlh1 rad18 strain growth inhibition, active compounds read high
Summary of the method: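 Test agents were incubated with a yeast strain of defined genotype (DNA damage repair defect). Inhibition of growth was derived by comparison with vehicle-exposed cultures.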

[7] = at 5.0 µM (retest, dose inferred, filed as 0.5)
[8] = at 50.0 µM (retest, dose inferred, filed as 5.0)

Structure (SMILES) | growth inhibition [1, 7] | growth inhibition [1, 8] | growth inhibition ([1]; at 50.0 µM) | growth inhibition [2, 7] | growth inhibition [2, 8] | growth inhibition ([2]; at 50.0 µM) | growth inhibition [3, 7] | growth inhibition [3, 8] | growth inhibition ([3]; at 50.0 µM) | growth inhibition [4, 7] | growth inhibition [4, 8] | growth inhibition ([4]; at 50.0 µM) | growth inhibition [5, 7] | growth inhibition [5, 8] | growth inhibition ([5]; at 50.0 µM) | growth inhibition [6, 7] | growth inhibition [6, 8] | growth inhibition ([6]; at 50.0 µM)
N#CCc1nc(Cl)cc(Cl)n1 | 2% | 29% | 31.9% | 12% | 59% | 81.6% (active) | 2% | 24% | 19.8% | 4% | 12% | 9.7% | -4% | 2% | 5.05% | 3% | 27% | 15.9%
O=C(N=Nc1c(O)[nH]c2ccccc12)C(O)(c1ccccc1)c1ccccc1 | 18% | 32% | -6.25% | 19% | 32% | -8.75% | 21% | 82% (active) | 80.7% (active) | 26% | 27% | 35.5% | 12% | 38% | 25.9% | 29% | 38% | 29.1%
O=C1c2ccccc2C(=O)N1C(=NCc1ccccc1)c1ccccc1 | 7% | 70% (active) | 64.2% | 2% | 68% | 63.4% | 4% | 42% | 64% | 3% | 64% | 5.55% | -3% | 66% | 55.2% | 4% | 78% (active) | 83.2% (active)
O=C(N/C(=C\c1ccc2c(c1)OCO2)c1nc2ccccc2s1)c1ccccc1 | 19% | 98% (active) | 97% (active) | 1% | 98% (active) | 97.9% (active) | 38% | 98% (active) | 98.1% (active) | 10% | 97% (active) | 96.8% (active) | 19% | 98% (active) | 96.8% (active) | 18% | 97% (active) | 97.5% (active)
O=C(CC(=O)c1ccncc1)c1ccccc1 | 7% | 96% (active) | 97.2% (active) | 7% | 90% (active) | 94.7% (active) | 1% | 93% (active) | 97% (active) | -16% | 96% (active) | 93.8% (active) | -1% | 98% (active) | 97.6% (active) | 0% | 99% (active) | 98% (active)
CCS(=O)(=O)/C=C/c1ccncc1 | -3% | 11% | 24.7% | 3% | -1% | 27.9% | -2% | 12% | 6.4% | 1% | 12% | 5.85% | -2% | 2% | 7.9% | 11% | 11% | 20.3%
CCCC(=O)Oc1ccc(OCc2ccccc2)cc1 | -1% | 55% | -23.8% | -1% | 55% | -15.1% | 0% | 55% | 1.6% | -3% | -15% | -41.8% | 23% | 77% (active) | 75.2% (active) | 0% | 42% | -10.9%
CSC(=S)N/N=C\C(O)C(O)C(O)C(O)CO (stereo not given) | -2% | 9% | 97.6% (active) | -2% | 0% | 95.8% (active) | -2% | 1% | 95.2% (active) | 0% | 0% | 70.3% (active) | -1% | -2% | 96.3% (active) | -2% | 9% | 97.8% (active)
c1ccc(COc2cccc3[nH]ccc23)cc1 | -3% | 29% | 74.4% (active) | -3% | 10% | 90.2% (active) | -6% | 5% | 86.6% (active) | -7% | 6% | 88.8% (active) | 3% | 35% | 83.8% (active) | -5% | 25% | 95.5% (active)
COC(=O)C(=Cc1c[nH]c2ccccc12)C(=O)OC | -12% | 0% | 11.6% | 4% | 2% | 30.3% | -1% | -6% | 4.55% | -1% | -4% | 16.3% | -3% | 2% | 10.6% | -18% | -17% | 10.8%
